Test [1] in a line: BSK_CASM3C_SRB: Viability Assessment in the BioMAP Diversity Plus: CASM3C Assay (AID 2283050).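 Further: cells exposed to compound for 24 h.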 As to conditions: primary human coronary artery smooth muscle cells.
Read-out in test [2]: Thrombomodulin, THBD (gene 7056)
Kind of test: BSK_CASM3C_Thrombomodulin: BioMAP Diversity Plus: CASM3C Assay for Thrombomodulin Biomarker Activity (AID 2283051).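 Further: thrombomodulin protein level measured by ELISA 24 h after dosing.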 Particulars: primary human coronary artery smooth muscle cells; actives raise or lower the signal.

Read-out in test [3]: Tissue Factor, F3 (gene 2152)
Description: BSK_CASM3C_TissueFactor: BioMAP Diversity Plus: CASM3C Assay for Tissue Factor Biomarker Activity (AID 2283052).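 Further: cell surface tissue factor protein level read by ELISA.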 Particulars: primary human coronary artery smooth muscle cells; actives raise or lower the signal.

Read-out in test [4]: Interferon-gamma inducible Protein 10 (IP10), CXCL10 (gene 3627)
Description: BSK_hDFCGF_IP10: BioMAP Diversity Plus: hDFCGF Assay for Interferon-gamma inducible Protein 10 (IP10) Biomarker Activity (AID 2283053). As to conditions: primary human foreskin fibroblasts; actives raise or lower the signal. The procedure, abridged:
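Primary human foreskin fibroblasts exposed to chemicals for 24 h. IP-10 measured by ELISA; changes fitted bidirectionally against DMSO baseline.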

Read-out in test [5]: Urokinase-type plasminogen activator receptor (uPAR), PLAUR (gene 5329)
Kind of test: BSK_CASM3C_uPAR: BioMAP Diversity Plus: CASM3C Assay for Urokinase-type plasminogen activator receptor (uPAR) Biomarker Activity (AID 2283054).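 Further: cell-surface uPAR protein level quantified by ELISA.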 Particulars: primary human coronary artery smooth muscle cells; actives raise or lower the signal.

Read-out in test [6]: Vascular cell adhesion molecule 1 (VCAM1), VCAM1 (gene 7412)
Kind of test: BSK_CASM3C_VCAM1: BioMAP Diversity Plus: CASM3C Assay for Vascular cell adhesion molecule 1 (VCAM1) Biomarker Activity (AID 2283055).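 Further: VCAM-1 protein level quantified by ELISA on the cells.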 Particulars: primary human coronary artery smooth muscle cells; actives raise or lower the signal.

Read-out in test [7]: Collagen III, COL3A1 (gene 1281)
Kind of test: BSK_hDFCGF_CollagenIII: BioMAP Diversity Plus: hDFCGF Assay for Collagen III Biomarker Activity (AID 2283056). As to conditions: primary human foreskin fibroblasts; actives raise or lower the signal. The procedure, abridged:
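ELISA readout of Collagen III in human dermal (foreskin) fibroblasts, taken 24 h post-treatment. Gain or loss relative to DMSO vehicle fitted in both directions.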

Read-out in test [8]: Epidermal growth factor receptor (EGFR), EGFR (gene 1956)
Description: BSK_hDFCGF_EGFR: BioMAP Diversity Plus: hDFCGF Assay for Epidermal growth factor receptor (EGFR) Biomarker Activity (AID 2283057). As to conditions: primary human foreskin fibroblasts; actives raise or lower the signal. The procedure, abridged:
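Primary human foreskin fibroblasts (hDFCGF system), sampled 24 h after dosing; EGFR quantified by ELISA. Bidirectional fit relative to DMSO baseline; SRB total-protein staining in parallel cultures for cytotoxicity.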

Read-out in test [9]: Interleukin-8 (IL8), CXCL8 (gene 3576)
Kind of test: BSK_hDFCGF_IL8: BioMAP Diversity Plus: hDFCGF Assay for Interleukin-8 (IL8) Biomarker Activity (AID 2283058). Particulars: primary human foreskin fibroblasts; actives raise or lower the signal. The gist of the method:
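IL-8 levels read by ELISA at 24 hours after dosing human skin fibroblast cultures. Parallel SRB staining assessed overt cytotoxicity, and gain or loss of signal was fitted against DMSO control.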

The nature of test [10]: BSK_hDFCGF_Proliferation: Cell Proliferation Assessment in the BioMAP Diversity Plus: hDFCGF Assay (AID 2283059).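 Further: curves fitted for both rise and fall of signal versus DMSO baseline.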 As to conditions: primary human foreskin fibroblasts. The gist of the method: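 This proliferation readout used SRB total-protein staining of human foreskin fibroblasts […], normalized to DMSO with bidirectional curve fitting.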
Read-out in test [11]: Macrophage colony-stimulating factor (MCSF), CSF1 (gene 1435)
Kind of test: BSK_hDFCGF_MCSF: BioMAP Diversity Plus: hDFCGF Assay for Macrophage colony-stimulating factor (MCSF) Biomarker Activity (AID 2283060). Particulars: primary human foreskin fibroblasts; actives raise or lower the signal. The gist of the method: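 M-CSF levels read by ELISA at 24 h post-dosing in human skin fibroblasts. Parallel cultures stained with SRB assessed cytotoxicity at the same time point; response fitted in both directions against the DMSO baseline.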

Test [12] in a line: BSK_hDFCGF_SRB: Viability Assessment in the BioMAP Diversity Plus: hDFCGF Assay (AID 2283061).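 Further: cells exposed to compound for 24 h before the read.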 As to conditions: primary human foreskin fibroblasts. The procedure, abridged: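 Viability was read as total protein: after 10% TCA fixation, wells were stained with 0.1% sulforhodamine B and read at 560 nm. Primary human foreskin fibroblasts were dosed for 24 h, with bidirectional fitting versus DMSO.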

Read-out in test [13]: TIMP metallopeptidase inhibitor 1 (TIMP1), TIMP1 (gene 7076)
Kind of test: BSK_hDFCGF_TIMP1: BioMAP Diversity Plus: hDFCGF Assay for TIMP metallopeptidase inhibitor 1 (TIMP1) Biomarker Activity (AID 2283062). Particulars: primary human foreskin fibroblasts; actives raise or lower the signal. The procedure, abridged:
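TIMP-1 measured by ELISA 24 h after chemical dosing of primary human skin fibroblasts, with gain or loss fitted relative to DMSO. Parallel SRB staining (560 nm) monitored overt cytotoxicity.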

Read-out in test [14]: Monokine induced gamma interferon (MIG), CXCL9 (gene 4283)
Kind of test: BSK_hDFCGF_MIG: BioMAP Diversity Plus: hDFCGF Assay for Monokine induced gamma interferon (MIG) Biomarker Activity (AID 2283063). As to conditions: primary human foreskin fibroblasts; actives raise or lower the signal. The procedure, abridged: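 Human primary foreskin fibroblasts in the hDFCGF system, exposed to test chemical for 24 h; MIG measured by ELISA. Bidirectional curve fitting against DMSO negative control as activity baseline.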

Read-out in test [15]: Matrix Metallopeptidase 1 (MMP1), MMP1 (gene 4312)
Description: BSK_hDFCGF_MMP1: BioMAP Diversity Plus: hDFCGF Assay for Matrix Metallopeptidase 1 (MMP1) Biomarker Activity (AID 2283064). Particulars: primary human foreskin fibroblasts; actives raise or lower the signal. The gist of the method: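 Primary human foreskin fibroblasts in the hDFCGF system were dosed with test chemical, and MMP1 was measured by ELISA 24 h later. Values come from bidirectional curve fitting against the DMSO baseline.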

Read-out in test [16]: Plasminogen activator inhibitor-1 (PAI1), SERPINE1 (gene 5054)
Kind of test: BSK_hDFCGF_PAI1: BioMAP Diversity Plus: hDFCGF Assay for Plasminogen activator inhibitor-1 (PAI1) Biomarker Activity (AID 2283066). As to conditions: primary human foreskin fibroblasts; actives raise or lower the signal. The procedure, abridged:
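Human foreskin fibroblast primary cells, 24 h chemical exposure; PAI-1 measured by ELISA. Bidirectional fitting relative to DMSO; parallel cultures stained with SRB for total protein to flag overt cytotoxicity.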

Read-out in test [17]: Interferon-gamma inducible Protein 10 (IP10), CXCL10 (gene 3627)
Description: BSK_KF3CT_IP10: BioMAP Diversity Plus: KF3CT Assay for Interferon-gamma inducible Protein 10 (IP10) Biomarker Activity (AID 2283068). Particulars: primary human keratinocytes with fibroblasts; actives raise or lower the signal. The gist of the method: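 Signal is secreted/surface IP-10 by ELISA in a human primary skin co-culture of keratinocytes and foreskin fibroblasts, taken 24 h post-dosing; DMSO served as negative control.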

Test [18] can be described thus: BSK_KF3CT_SRB: Viability Assessment in the BioMAP Diversity Plus: KF3CT Assay (AID 2283069).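 Further: total protein by sulforhodamine B staining as a cytotoxicity measure; read 24 h after compound addition; fitted for both signal gain and loss against DMSO baseline.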 Particulars: primary human keratinocytes with fibroblasts. The gist of the method:
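Human primary keratinocyte plus foreskin fibroblast co-culture exposed to chemicals for 24 h. Total protein measured by 0.1% sulforhodamine B staining after 10% TCA fixation, read at 560 nm; bidirectional fitting versus DMSO baseline.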

Active and inactive are the calls of the source. How the source made its calls: active means hit-call score of the fitted dose curve at least 0.9, where 1 is the maximum; inactive means score below 0.9.

As to `COc1ccccc1NC(=O)CC(C)=O`, the outcome in test [1], in test [2], in test [3], in [4], in test [5] and in test [6] was inactive. The result in test [7], in test [8], in [9], in test [10], in test [11] and in [12] was inactive. Also, the result in [13], in [14], in test [15], in test [16], in test [17] and in test [18] was inactive.
The AC50 is the concentration giving half of the maximal activity seen. As for `C#C[C@]1(O)CC[C@H]2[C@@H]3CCc4cc(O)ccc4[C@H]3CC[C@@]21C`, the outcome in test [1], in [2], in test [3], in [4], in test [5] and in test [6] was inactive. In addition, the result in [7], in [8], in test [9], in test [11], in [12] and in test [13] was inactive. Besides, the result in test [14], in [15], in test [16], in test [17] and in test [18] was inactive. Further, the half-maximal activity concentration (AC50) in test [10] is 7.35 µM (active).
With `CCCCCCCC1CCCC1=O` (stereo not drawn), the AC50 was 36.6 µM (active) in test [1]; 31.8 µM (active) in test [3]; 29.5 µM (active) in test [5]; 30.9 µM (active) in [6]; 33.3 µM (active) in [10]; 35.1 µM (active) in test [18]. Besides, the outcome in test [2], in test [4], in test [7], in test [8], in [9] and in test [11] was inactive. The result in test [12], in test [13], in test [14], in [15], in test [16] and in [17] was inactive.
On to `CCCCOCCOCCO`, for which the result in [1], in [2], in test [3], in test [4], in [5] and in test [6] was inactive. In addition, the outcome in test [7], in test [8], in test [9], in test [10], in test [11] and in test [12] was inactive. Further, the result in test [13], in test [14], in test [15], in [16], in test [17] and in [18] was inactive.
Consider `O=S(=O)(O)C(F)(F)C(F)(F)OC(F)(F)C(F)(F)F`, for which the outcome in test [1], in [2], in [3], in [4], in [5] and in test [6] was inactive. Besides, the outcome in test [7], in test [8], in [9], in test [10], in [11] and in test [12] was inactive. In addition, the outcome in [13], in [14], in test [15], in test [16], in test [17] and in [18] was inactive.
Regarding `C=C(C)C(=O)OCCC(F)(F)C(F)(F)C(F)(F)C(F)(F)C(F)(F)C(F)(F)C(F)(F)C(F)(F)F`, the outcome in [1], in [2], in [3], in test [4], in [5] and in [6] was inactive. The outcome in test [7], in test [8], in test [9], in [10], in test [11] and in test [12] was inactive. For the same compound, the result in [13], in test [14], in test [15], in test [16], in test [17] and in [18] was inactive.
For `CC(C)Cc1ccc(C(C)C(=O)O)cc1` (stereo not drawn), the outcome in [1], in [3], in [4], in [5], in [6] and in test [8] was inactive. In addition, the outcome in test [9], in test [10], in test [11], in test [12], in test [13] and in test [14] was inactive. Besides, the result in test [15], in test [16], in test [17] and in test [18] was inactive. Also, the AC50 in test [2] was 6.11 µM (active); in [7], 3.33 µM (active).
In the case of `CC1(C)[C@H](C=C(Cl)Cl)[C@H]1C(=O)OCc1cccc(Oc2ccccc2)c1`, the outcome in [1], in test [2], in [3], in test [4], in test [5] and in [6] was inactive. Moreover, the result in [7], in [8], in test [9], in test [10], in test [11] and in [12] was inactive. Besides, the outcome in test [13], in test [14], in test [15], in test [16], in [17] and in test [18] was inactive.
Turning to `CC(=O)CCC=C(C)CCC=C(C)C`, the outcome in test [1], in test [2], in test [3], in test [4], in [5] and in test [7] was inactive. In addition, the result in [8], in test [9], in test [11], in test [12], in test [13] and in [14] was inactive. The result in test [15], in test [16], in test [17] and in [18] was inactive. In addition, the figures for the half-maximal activity concentration (AC50) in test [6] and in test [10] were 25.4 µM (active) and 31.3 µM (active), respectively.
With `NC(=O)c1c(Cl)cccc1Cl`, the result in test [1], in [2], in test [3], in test [4], in test [5] and in test [6] was inactive. The result in test [7], in test [8], in [9], in [10], in test [11] and in test [12] was inactive. For the same compound, the outcome in [13], in test [14], in test [15], in test [16], in [17] and in [18] was inactive.
As for `CCCCN(CCO)CCO`, the result in test [1], in test [2], in test [3], in test [4], in [5] and in test [6] was inactive. Besides, the outcome in test [7], in test [8], in test [9], in test [10], in test [11] and in test [12] was inactive. Moreover, the result in test [13], in [14], in test [15], in test [16], in test [17] and in [18] was inactive.

The record behind these values is PubChem BioAssay (EPA / NIEHS).
